# In PubChem BioAssay (Tox21):
# A number with no mark means an inactive call. Records with an inconclusive call do not appear. Active and inactive are the calls of the source. Unless noted, the call rests on the fitted dose curve; in most records, active means well fitted cell-killing curve with a large enough effect in the repeat runs; inconclusive means weak or mixed curves, or effect the other way; inactive means flat fitted curve, though single readings scatter.
# Tested on: not listed separately
# Test: qHTS assay to identify small molecule agonists of the TGF-beta/Smad signaling pathway - cell viability counter screen (AID 1346829); further: nearly all actives have a fitted effect of over 45% in size; further: potency means the concentration at half of the fitted maximal effect; on activity change, negative = cytotoxicity: top concentration of the series differs between compounds
# Conditions: SBE-bla HEK293T viability, CellTiter-Glo luminescence, 5 h; series mostly up to 76.8 µM; activity change, negative = cytotoxicity: at the top concentration
# Method in brief: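 HEK 293T SBE-bla line, 5 hr compound exposure at 37 C, multiplexed CellTiter-Glo viability read by luminescence.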
# On the % scale 0 is the no-effect control and ±100 the full control effect.
SMILES,"activity change, negative = cytotoxicity",Potency
NC(=O)CCCCC(N)=O,-4.98%,
C[C@H](CS)C(=O)N1CCC[C@H]1C(=O)O,6.93% [at 35.3 µM],
Cc1ccccc1S(N)(=O)=O,-1.2%,
Cc1ccc2c(c1)CCCN2,0.588%,
CCCCC(CC)COS(=O)(=O)O (centres undefined),5.83%,
CC1=CC[C@@]23C[C@@H]1C(C)(C)[C@@H]2CC[C@H]3C,-0.915%,
O=S(=O)(Cl)c1c(Cl)cccc1Cl,12.5%,
CCCCCCCCCCCCCCN(C)C,4.77% [at 15.8 µM],
CCCCCCCCCCCCCOS(=O)(=O)O,-4.74%,
CC(=O)NNC(C)=O,-2.97%,
CNCc1ccc(NC(=O)c2c[nH]c3c2C(=O)CCC3)cc1,-0.608%,
CCCCCCC(O)CCCCCCCCCCC(=O)OC (centres undefined),7.39%,
CCOc1ncc(F)c(=O)[nH]1,-17.2% [at 35.3 µM],
CN1C(CSCC(F)(F)F)Nc2cc(Cl)c(S(N)(=O)=O)cc2S1(=O)=O (centres undefined),0.653% [at 35.3 µM],
C[C@@H]1C[C@H]2[C@@H]3CCC4=CC(=O)C=C[C@]4(C)[C@@]3(F)[C@@H](O)C[C@]2(C)[C@@]1(O)C(=O)COP(=O)(O)O,2.3%,
CCCCC[C@H](O)/C=C/[C@H]1[C@H](O)CC(=O)[C@@H]1C/C=C\CCCC(=O)O,8.72% [at 35.3 µM],
CC1C(C)(C)C2=C(C(=O)CCC2)C1(C)C (centres undefined),10%,
CCCc1nc2c(C)cc(-c3nc4ccccc4n3C)cc2n1Cc1ccc(-c2ccccc2C(=O)O)cc1,11.3% [at 35.3 µM],
O=C1OC[C@H](Cc2cccc(O)c2)[C@H]1Cc1cccc(O)c1,-2.9% [at 35.3 µM],

SMILES,"activity change, negative = cytotoxicity",Potency
CNS(=O)(=O)c1cc(C(=O)N2CCC(CCN3C4CCC3CC(n3c(C)nc5ccccc53)C4)(c3cccc(F)c3)CC2)c(Cl)cc1F (centres undefined),-8.23%,
CC1CCC(C(C)CS)CC1S (centres undefined),,54.9 µM (active)
C1=CCC2CC=CC2C1 (centres undefined),-6.58%,
CCC(=O)OCc1ccc(OC)cc1,8.1%,
C=CCOC(=O)COCCC(C)C,-16%,
O=C(/C=C/c1ccc([N+](=O)[O-])cc1)c1ccccc1,-1%,
Cc1ccc(S(=O)(=O)NC(=O)NC2CCCCC2)cc1,-2.19% [at 35.3 µM],
O=C(c1ccccc1)c1ccc(O)cc1,0.0991%,
CC(C)CC(O)CC(C)C,-12.5%,
CNc1c2c(nn1C)CCCC2,4.83% [at 35.3 µM],
Nc1ccc(S(=O)(=O)NCc2ccccc2)cc1,0.165% [at 35.3 µM],
CC[C@@H](CO)NCCN[C@@H](CC)CO,-20.7% [at 35.3 µM],
Nc1ccn([C@H]2CS[C@@H](CO)O2)c(=O)n1,-5.83%,
Cc1ccc(Cl)cc1N,14.5%,
CC(C)(C)CCCCCCOC(=O)c1ccccc1C(=O)OCCCCCCC(C)(C)C,0.986%,
Cc1oc(=O)oc1COC(=O)[C@@H]1N2C(=O)[C@@H](NC(=O)[C@H](N)c3ccccc3)[C@H]2SC1(C)C,-14.4% [at 35.3 µM],
SCCc1cnccn1,-10.8%,
ClC1=C(Cl)C1(Cl)Cl,3.05%,
C=CC(=O)O,-1.13% [at 35.3 µM],

# Tested on: not listed separately
# Test: qHTS assay to identify small molecule agonists of the TGF-beta/Smad signaling pathway (AID 1346859; active means well fitted activation curve with a large enough effect in the signal ratio in the repeat runs, not every such curve was filed as active; the % refers to the signal ratio)
# Conditions: SBE-bla HEK293T, TGF-beta/Smad beta-lactamase reporter, 5 h; series mostly up to 76.8 µM; activation: at the top concentration
# Method in brief: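 After overnight seeding, SBE-bla HEK 293T cells are dosed with compounds in DMSO and kept 5 hr at 37 C, 5% CO2. LiveBLAzer-type FRET substrate is then applied for 2 hr at room temperature.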
row,SMILES,activation
1,NC(=O)CCCCC(N)=O,2.19%
2,C[C@H](CS)C(=O)N1CCC[C@H]1C(=O)O,0.144% [at 35.3 µM]
3,Cc1ccccc1S(N)(=O)=O,-1.23%
4,CCCCC(CC)COS(=O)(=O)O (centres undefined),3.85%
5,CC1=CC[C@@]23C[C@@H]1C(C)(C)[C@@H]2CC[C@H]3C,-0.619%
6,O=S(=O)(Cl)c1c(Cl)cccc1Cl,1.18%
7,CCCCCCCCCCCCCCN(C)C,-0.505% [at 15.8 µM]
8,CCCCCCCCCCCCCOS(=O)(=O)O,6.73%
9,CC(=O)NNC(C)=O,-1.15%
10,CNCc1ccc(NC(=O)c2c[nH]c3c2C(=O)CCC3)cc1,-0.0964%
11,CCCCCCC(O)CCCCCCCCCCC(=O)OC (centres undefined),0.609%
12,CN1C(CSCC(F)(F)F)Nc2cc(Cl)c(S(N)(=O)=O)cc2S1(=O)=O (centres undefined),-0.109% [at 35.3 µM]
13,C[C@@H]1C[C@H]2[C@@H]3CCC4=CC(=O)C=C[C@]4(C)[C@@]3(F)[C@@H](O)C[C@]2(C)[C@@]1(O)C(=O)COP(=O)(O)O,0.765%
14,CC1C(C)(C)C2=C(C(=O)CCC2)C1(C)C (centres undefined),-1.41%
15,O=C1OC[C@H](Cc2cccc(O)c2)[C@H]1Cc1cccc(O)c1,-0.436% [at 35.3 µM]
16,CCC(=O)OCc1ccc(OC)cc1,0.502%
17,C=CCOC(=O)COCCC(C)C,-3.53%
18,Cc1ccc(S(=O)(=O)NC(=O)NC2CCCCC2)cc1,-1.14% [at 35.3 µM]
19,O=C(c1ccccc1)c1ccc(O)cc1,-7.88%
20,CC(C)CC(O)CC(C)C,-4.34%
21,CNc1c2c(nn1C)CCCC2,5.31% [at 35.3 µM]
22,CC[C@@H](CO)NCCN[C@@H](CC)CO,0.156% [at 35.3 µM]
23,Nc1ccn([C@H]2CS[C@@H](CO)O2)c(=O)n1,-0.503%
24,Cc1ccc(Cl)cc1N,1.59%
25,CC(C)(C)CCCCCCOC(=O)c1ccccc1C(=O)OCCCCCCC(C)(C)C,0.599%
26,Cc1oc(=O)oc1COC(=O)[C@@H]1N2C(=O)[C@@H](NC(=O)[C@H](N)c3ccccc3)[C@H]2SC1(C)C,-1.05% [at 35.3 µM]
27,SCCc1cnccn1,-2.72%

# Molecular target: Thyrotropin-releasing hormone receptor (Homo sapiens) (UniProt P34981)
# Test: qHTS assay to identify small molecule antagonists of the thyrotropin-releasing hormone receptor (TRHR) signaling pathway (AID 1346877; active means well fitted inhibition curve with a large enough effect in the repeat runs, not every such curve was filed as active)
# Conditions: TRHR-HEK293, TRH-induced calcium fluorescence, antagonist mode; series mostly up to 51.3 µM; activity, negative = inhibition: at the top concentration
# Method in brief: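 TRHR-expressing HEK293 cells were seeded, cultured 18 h at 37 °C, then loaded with calcium dye for 2 h. Compounds were pre-incubated 5 min at room temperature before 1 nM TRH (final) was added, and kinetic fluorescence was recorded for 3 min.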
# Thyrotropin-releasing hormone receptor (Homo sapiens), sequence (P34981 whole entry, looked up): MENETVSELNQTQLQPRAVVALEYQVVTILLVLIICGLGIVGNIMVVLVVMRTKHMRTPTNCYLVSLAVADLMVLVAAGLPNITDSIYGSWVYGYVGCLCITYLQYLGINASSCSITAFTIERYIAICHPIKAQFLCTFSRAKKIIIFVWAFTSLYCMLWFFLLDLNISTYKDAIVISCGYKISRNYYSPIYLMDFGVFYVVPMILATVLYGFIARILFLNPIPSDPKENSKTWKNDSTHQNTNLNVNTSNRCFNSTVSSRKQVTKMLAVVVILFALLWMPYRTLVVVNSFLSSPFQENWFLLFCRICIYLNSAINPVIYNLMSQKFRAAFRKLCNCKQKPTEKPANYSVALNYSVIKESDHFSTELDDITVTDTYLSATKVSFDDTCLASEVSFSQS
row,SMILES,"activity, negative = inhibition"
1,C[C@H](CS)C(=O)N1CCC[C@H]1C(=O)O,2.61% [at 23.6 µM]
2,Cc1ccccc1S(N)(=O)=O,0.0065%
3,Cc1ccc2c(c1)CCCN2,9.71%
4,CCCCC(CC)COS(=O)(=O)O (centres undefined),1.33%
5,O=S(=O)(Cl)c1c(Cl)cccc1Cl,-4.18%
6,CCCCCCCCCCCCCCN(C)C,0.781% [at 10.5 µM]
7,CC(=O)NNC(C)=O,3.24%
8,CNCc1ccc(NC(=O)c2c[nH]c3c2C(=O)CCC3)cc1,3.84%
9,CCCCCCC(O)CCCCCCCCCCC(=O)OC (centres undefined),-0.311%
10,CCCCC[C@H](O)/C=C/[C@H]1[C@H](O)CC(=O)[C@@H]1C/C=C\CCCC(=O)O,3.05% [at 23.6 µM]
11,CC1C(C)(C)C2=C(C(=O)CCC2)C1(C)C (centres undefined),6.15%
12,CCCc1nc2c(C)cc(-c3nc4ccccc4n3C)cc2n1Cc1ccc(-c2ccccc2C(=O)O)cc1,-0.888% [at 23.6 µM]
13,O=C1OC[C@H](Cc2cccc(O)c2)[C@H]1Cc1cccc(O)c1,-0.529% [at 23.6 µM]
14,CC1CCC(C(C)CS)CC1S (centres undefined),-13.1%
15,CCC(=O)OCc1ccc(OC)cc1,5.34%
16,C=CCOC(=O)COCCC(C)C,0.671%
17,Cc1ccc(S(=O)(=O)NC(=O)NC2CCCCC2)cc1,-2.31% [at 23.6 µM]
18,O=C(c1ccccc1)c1ccc(O)cc1,9.85%
19,CC(C)CC(O)CC(C)C,1.16%
20,CNc1c2c(nn1C)CCCC2,-1.17% [at 23.6 µM]
21,Nc1ccc(S(=O)(=O)NCc2ccccc2)cc1,9.86% [at 23.6 µM]
22,CC(C)(C)CCCCCCOC(=O)c1ccccc1C(=O)OCCCCCCC(C)(C)C,-1.06%
23,Cc1oc(=O)oc1COC(=O)[C@@H]1N2C(=O)[C@@H](NC(=O)[C@H](N)c3ccccc3)[C@H]2SC1(C)C,-3.76% [at 23.6 µM]
24,ClC1=C(Cl)C1(Cl)Cl,-1.61%
